# Reference: article PMC4552634, “A New Set of Chemical Starting Points with Plasmodium falciparum Transmission-Blocking Potential for Antimalarial Drug Discovery” (PLoS ONE, 2015)
# Hit rate of the full screen: of about 13,000 compounds, about 3,200 (25%) showed an effect of 50% or more. Some of the results follow.
# Tested on: P. falciparum stage V gametocytes
# Design: BacTiter-Glo ATP luminescence viability of purified stage V gametocytes in 384-well plates, per cent inhibition versus DMSO
# Conditions: 48 h, 5 µM; inhibitor
row,Compound,% Inhibition [%]
1,CCCCCCCCCCNCC(O)c1ccc(O)c(C(=O)OC)c1 (stereo not drawn) [TCMDC-132043],1.141
2,CCN1CCN(c2cc(C)c3cc(NC(=O)c4cc(OC)cc(OC)c4)ccc3n2)CC1 [TCMDC-125575],-6.076
3,CCOC(=O)c1ccc(NC(=O)N[C@@H](Cc2ccc(O)cc2)C(=O)NC2CCN(Cc3ccc4c(c3)OCO4)CC2)cc1 [TCMDC-135257],-19.76
4,COc1ccc2c(c1)CCCC2C(C)NCC(O)c1cccc(C(F)(F)F)c1 (stereo not drawn) [TCMDC-131535],-11.59
5,O=C(NCCN1CCCC1)N1CCCN(c2ncnc3cc(-c4ccc(F)cc4)sc23)CC1 [TCMDC-134393],93.57
6,CCCCCCCNc1cc(C)nc2ccc(OC)cc12.Cl [TCMDC-137622],19.17
7,CN1CCN(c2cc(NC(=O)Nc3cccc(Cl)c3Cl)ccc2Cl)CC1 [TCMDC-139114],-11.69
8,Cc1nc(N)nc(N)c1C#CC1CCCC1 [TCMDC-137728],11.69
9,c1cc(-c2cc3ccc(C4=NCCN4)cc3[nH]2)ccc1C1=NCCN1 [TCMDC-137748],20.42
10,COc1ccc(CNC(=O)c2cc3c(=O)n4ccccc4nc3n(CCc3ccccc3)c2=N)cc1 [TCMDC-124474],-41.5
11,CN(C)CCOc1ccc(-c2cc(-c3ccc(Cl)c(O)c3)c(-c3ccncc3)[nH]2)cc1 [TCMDC-141255],-84.18
12,CN1CCN(Cc2nc(-c3ccc4c(Nc5ccc(Oc6ccccc6)cc5)ccnc4c3)cs2)CC1 [TCMDC-138409],54.56
13,O=C(Nc1cccc(-c2nn3ccccc3c2-c2ccnc(Nc3ccc(Cc4ccncc4)cc3)n2)c1)c1c(F)cccc1F [TCMDC-135845],-48.11
14,O=C1OC(c2ccccc2)(c2ccccc2)CN1C1CCN(Cc2ccc(O)c(Cl)c2)C1 (centres unmarked) [TCMDC-136070],-44.93
15,Cc1cc(N[C@@H](Cc2ccccc2)C(=O)NCc2cccc(F)c2)nc(Nc2ccccc2)n1 [TCMDC-134857],-8.236
16,c1ccn2c(-c3ncnc(NCc4ccc5c(c4)CCO5)n3)cnc2c1 [TCMDC-135175],28.7
17,CCOc1ccccc1CNc1nccc(NCc2ccc(Cl)cc2Cl)n1 [TCMDC-135115],39.1
18,CCn1c(/C=C/c2cc(Br)ccc2O)nc2ccccc2c1=O [TCMDC-124092],7.095
19,CCCCCCCCn1c2c(c(=N)c3c1CCC3)CCCC2 [TCMDC-125653],74.53
20,COc1ccc(CNc2nc(NCc3ccccc3)c3cc(OC)c(OC)cc3n2)cc1OC [TCMDC-131893],102.4
21,O=C(NCC1CCN(CC2CCCCC2)C1)c1cc(-c2cccc(Cl)c2)cs1 (stereo not drawn) [TCMDC-134423],42.83

row,Compound,% Inhibition [%]
1,CCCCNC(=O)c1[nH]c2c(NC(=O)COc3ccccc3)cccc2c1-c1cccc(NC(=O)C(N)CO)c1 (centres unmarked) [TCMDC-140060],-98.74
2,CCCCCCCOc1ccc(NC(=O)Nc2ccc(Cn3ncc(N4CCCNCC4)c(Cl)c3=O)cc2)cc1 [TCMDC-133318],42.33
3,Nc1ccc(-c2cc(Cl)cc(Cl)c2)cc1-c1cc2ccccc2[nH]1 [TCMDC-139051],-15.54
4,O=C(Nc1ccc(F)cc1)c1cnc(N2CCN(c3ccncc3)CC2)c(Cl)c1 [TCMDC-134599],47.6
5,O=C(N[C@H](CC1CCCCC1)C(=O)NC1CCCc2ccccc21)c1ccc(O)c(-c2cccc([N+](=O)[O-])c2)c1 (some centres unmarked) [TCMDC-140799],21.9
6,Cc1cc(OCC2CCN(c3ncc(C(=O)NC4CC4)cc3Cl)CC2)ccc1F [TCMDC-134032],14.47
7,Cc1nc(N)nc(N)c1-c1ccc(Cl)cc1 [TCMDC-138984],-0.9845
8,Cc1ccccc1C1CCN(C2CCC(NC(=O)/C=C/c3ccc(C#N)cc3)CC2)CC1 (centres unmarked) [TCMDC-133527],-65.01
9,CC(=O)Nc1ncc(C(=O)Nc2cccc(-c3cccc(-c4nc5c(C)cccc5[nH]4)c3)c2)s1 [TCMDC-136920],35.18
10,CC(C)COc1ccc2ccccc2c1CNCCCCCCNCc1c(OCC(C)C)ccc2ccccc12 [TCMDC-137972],129.3
11,Cc1cc(NC2CCN(CC3CCCCC3)C2)nc(Nc2ccc(Cl)cc2)n1 (stereo not drawn) [TCMDC-137018],51.98
12,CCCCCOc1ccc(N2C(N)=NC(N)=NC2(C)C)cc1 [TCMDC-137711],13.1
13,COc1ccc(CNCCc2cccs2)cc1-c1ccc(OC)c(S(=O)(=O)NCCN2CCCC2)c1 [TCMDC-132476],71.75
14,Cc1sc(CNCCCNc2cc(=O)c3ccccc3[nH]2)c(I)c1C [TCMDC-140907],-22.52
15,COc1ccc(CN2CCN(C(=O)c3cccs3)CC2)c(O)c1 [TCMDC-139298],16.42
16,COC(=O)c1cc(C(O)CNC(C)CCc2cccc(F)c2)ccc1O (centres unmarked) [TCMDC-131242],17.15
17,OCCN1CCN(Cc2ccc(-c3ccc(-c4nc5ccc(F)cc5[nH]4)cc3)cc2)CC1 [TCMDC-133030],-14.7
18,O=S(=O)(Nc1ccc(CCN2CCCCC2CCN2CCCC2)cc1)c1cccc2cccnc12 (stereo not drawn) [TCMDC-134096],43.66
19,COc1cc(Cc2cnc(N)nc2N)cc(OCCCCCC(N)=O)c1OC [TCMDC-137361],38.24
20,OC(CNCc1ccccc1OCc1ccccc1)c1cccc(C(F)(F)F)c1 (stereo not drawn) [TCMDC-140299],10.62
